Six1-Eya2 blk – blocks human Six1 binding to Eya2; Q15475+O00167; AlphaScreen GST-Six1/His-Eya2 binding, biochemical; hits give low values; activity change, % (concentration not given with the values); 360,000 compounds, 0.56% hits; in the data active means activity change below about -65%; inconclusive means mostly about -30% to -63%
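AlphaScreen with GST-Six1 and His-Eya2 (5X mix: 250 nM and 500 nM), glutathione donor and nickel acceptor beads; buffer 50 mM Tris pH 8.0, 300 mM NaCl, 1 mM TCEP; 1 h at 37 C in the dark.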
Gal4-VP16 FLuc – inhibits Gal4-VP16 luciferase reporter, ROR gamma counter-screen; Drosophila S2 Gal4-VP16 UAS-luciferase, luminescence, 20 h; Potency, µM (titrated, usually from 53.6 µM), for inactives: at the top dose activity, negative = inhibition, actives largely listed as inhibitors; 310,000 compounds, 3.5% hits; AID 2546;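 further: Gal4-VP16 expression switched on by copper sulfate through the metallothionein promoter; potency means the concentration at half of the fitted maximal effect; nearly all actives have a fitted effect of over 50% in size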
PKM2 act – PKM2 (human) enzyme activation. P14618. Potency, µM (series often up to 57.5 µM), for inactives: at the highest dose activation, hits mostly activators. AID 1631. 260,000 compounds, 0.34% hits. purified PKM2, Kinase-Glo ATP luminescence, activation; response scale: 0% is enzyme alone, no compound; further: potency means the concentration at half of the fitted maximal effect; nearly all actives have a fitted effect of over 55% in size
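Purified hPK-M2 (>95%) run at intermediate activity with 0.1 mM ADP and 0.5 mM PEP in 50 mM imidazole pH 7.2, KCl, MgCl2; 1 h room temperature. ATP formed read by Kinase-Glo luminescence; normalized to uninhibited and no-enzyme controls.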
RORgamma inh – inhibitors of mouse ROR gamma transcriptional activity | Potency, µM (titrated, usually from 53.6 µM), inactives show top-dose activity change, negative = inhibition, usual class: inhibitors | Drosophila S2 Gal4-RORgamma UAS-luciferase reporter, 20 h | 310,000 compounds, 5.4% hits | P51450; further: potency means the concentration at half of the fitted maximal effect; nearly all actives have a fitted effect of over 60% in size
Target sequence (P51450 whole entry, looked up, the tested form may be a part): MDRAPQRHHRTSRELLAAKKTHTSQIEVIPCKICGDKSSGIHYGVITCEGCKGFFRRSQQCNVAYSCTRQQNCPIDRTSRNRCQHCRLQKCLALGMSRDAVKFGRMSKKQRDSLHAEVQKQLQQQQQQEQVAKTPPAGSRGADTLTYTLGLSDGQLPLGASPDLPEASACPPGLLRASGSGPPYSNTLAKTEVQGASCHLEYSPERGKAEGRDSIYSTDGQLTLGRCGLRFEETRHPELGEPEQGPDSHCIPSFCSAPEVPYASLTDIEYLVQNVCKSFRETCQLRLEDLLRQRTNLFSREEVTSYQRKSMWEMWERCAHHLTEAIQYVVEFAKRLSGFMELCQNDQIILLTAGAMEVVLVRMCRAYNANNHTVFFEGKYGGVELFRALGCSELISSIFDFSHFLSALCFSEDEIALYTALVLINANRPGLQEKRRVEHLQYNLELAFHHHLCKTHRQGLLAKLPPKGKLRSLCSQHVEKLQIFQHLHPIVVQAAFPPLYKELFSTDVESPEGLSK
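ROR gamma transcriptional activity was tracked as Gal4-UAS luciferase output in stably transfected Drosophila Schneider cells, with compound added 1 hr before 700 uM copper sulfate induction and a 20 hr ambient-temperature incubation.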
CtBP-E1A blk – inhibitors of CtBP/E1A interaction; AlphaScreen GST-E1A/His-CtBP binding, 1536-well; hits give low values; activity change, % (concentration not given with the values); 340,000 compounds, 0.49% hits; AID 651724; in the data active means activity change below about -65%; inconclusive means mostly about -30% to -63%
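Protein mix (5X: 125 nM each GST-E1A, His-CtBP) was incubated with pinned compound 2 h at 37 deg C in dark, in 50 mM Tris pH 8.0 buffer with 300 mM NaCl. Glutathione donor and nickel acceptor beads followed; AlphaScreen signal read after 1 h.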
* marks the source's active call; other numbers are inactive results; ? = inconclusive; / = not tested or not shown. Rows were chosen to be rich in hits. Some 5.6% of all compounds tested hit in one or more screens of this group. Unless noted, the call rests on the fitted dose curve; in most records, active means well fitted curve in the direction sought with a large enough effect; inconclusive means small, poorly fitted or top-dose-only effect, or another doubt; inactive means no such curve, though single readings can be large; an effect the other way counts as inactive or inconclusive. On the % scale 0 is the no-effect control and ±100 the full control effect.

SMILES | Six1-Eya2 blk | Gal4-VP16 FLuc | PKM2 act | RORgamma inh | CtBP-E1A blk
CCOc1ccc(S(=O)(=O)N(CC)CC(=O)N2CCOCC2)cc1C | -9.7 | 0.9% | -0.1% | 10.2% | 1.6
Cc1cc(N2CCCC2)ccc1/C=C1\NC(=S)N(C)C1=O | ? | 2.51µM* | 2.2% | -42.3% | -24.4
COc1ccc(CCN2CC(C(=O)N3CCC(O)(c4ccccc4)CC3)CCC2=O)cc1 (stereo not drawn) | 2.5 | -0.3% | -1.0% | -3.1% | 5.3
COc1cc(N)c(Cl)cc1C(=O)OCC(=O)N1c2ccccc2NC(=O)C1(C)C | -1.2 | / | / | / | 2.9
OC(Cn1cnnc1)c1ccccc1 (stereo not drawn) | 1.9 | -6.2% | / | -0.8% | -0.8
COc1ccc(C(=O)CSC#N)cc1OC | -24.9 | ? | -4.7% | 15.8µM* | -18.5
O=C(Nc1nc2ccccc2n1Cc1ccc(Cl)cc1)c1ccco1 | -5.8 | 2µM* | -0.5% | 0.708µM* | 0.0
Cc1nc(-c2ccc(S(=O)(=O)NCc3cccnc3)s2)cs1 | -8.1 | ? | 22.5% | ? | /
CCOC(=O)N/N=C/c1cn(Cc2ccc(Cl)cc2)c2ccccc12 | 5.7 | ? | 1.3% | -43.5% | 0.0
Cc1ccsc1-c1nc(CN2CCCC2c2ccc(F)cc2)c(C)o1 (stereo not drawn) | 0.1 | -4.5% | -0.9% | 10µM* | 2.1
CCN(CC)CCNC(=S)NC(=O)c1cn(-c2ccccc2)nc1-c1ccc(OC)cc1 | ? | 12.6µM* | -1.4% | 7.08µM* | -22.1
S=C1NC2(CCCCC2)NN1c1ccccc1 | 7.7 | 1.9% | 6.3% | ? | 8.2
CC(C)C(NC(=O)/C=C/c1cccc([N+](=O)[O-])c1)C(C)C | 1.8 | 1.9% | 0.4% | ? | -7.9
C[C@@H]1CN([C@H](C)CO)S(=O)(=O)c2ccc(Br)cc2O[C@H]1CN(C)S(C)(=O)=O | 0.5 | / | / | / | 0.8
c1ccc(Cn2nnc3c(N4CCc5ccccc5C4)ncnc32)cc1 | -0.4 | -14.1% | 14.1µM* | 19.6% | 5.7
CCCCCCCCCCCCCCCCC(C(=O)O)C(O)(CC(=O)O)C(=O)O (stereo not drawn) | / | -9.9% | / | -12.6% | /
CCCC(=O)NC(=S)Nc1cccc(NC(=O)c2ccccc2Cl)c1 | -5.0 | ? | -7.4% | ? | 5.0
C/C=C/C(=O)Nc1cccc(C2=NOC3(C2)C[C@H](C(N)=O)N(C(=O)c2ccccc2C(=O)c2ccccc2)C3)c1 (stereo partly drawn) | / | -6.6% | -0.3% | 13.6% | /
Cc1ccc2nc(SCC(=O)N(CC(C)C)c3c(N)n(Cc4ccccc4)c(=O)[nH]c3=O)[nH]c2c1 | 4.0 | -11.5% | 1.4% | 16.8% | 6.5
O=S1(=O)CC(N2CC=CC2)CN1Cc1ccc(F)cc1 (stereo not drawn) | 7.7 | / | / | / | ?
Cc1ccc(S(=O)(=O)N(C)c2c(C)ccc(S(=O)(=O)NC(C)(C)C)c2C)cc1 | 1.0 | -8.0% | 1.5% | -33.7% | 15.5
CCOc1cc(NC(=S)Nc2ccccc2)c(OCC)cc1NC(=O)c1ccccc1 | -25.6 | 10µM* | 0.3% | 1.78µM* | -24.1
COc1ccccc1NC(=S)NCCSc1ccc(C)cc1 | -8.8 | 11.2µM* | 6.0% | 12.6µM* | -2.5
O=C(NC(=S)NCCOCc1ccc(Cl)cc1)c1cccnc1 | -0.3 | 17.8µM* | 7.3% | 11.2µM* | -0.5
CCOC(=S)SCC(=O)Nc1nc(C)c(C)s1 | 2.0 | ? | -0.9% | 12.6µM* | /
SMILES | Six1-Eya2 blk | Gal4-VP16 FLuc | PKM2 act | RORgamma inh | CtBP-E1A blk
CCc1ccc2oc(-c3cc(N)ccc3O)nc2c1 | -20.4 | 3.98µM* | 8.7% | 2.51µM* | -2.3
C/C(=N\Nc1ccc([N+](=O)[O-])cc1)c1ccc(N)cc1 | -5.0 | 2.6% | -19.8% | 25.5% | 6.4
COc1ccc(/C=C2\CCCC3C2=NC(=S)NC3c2ccc(OC)cc2)cc1 (stereo not drawn) | 1.0 | 12.6µM* | 0.3% | 6.31µM* | 1.8
CCn1cc(C(=O)NC(=S)Nc2ccccc2[N+](=O)[O-])cn1 | 18.8 | ? | 0.6% | ? | 0.0
COC(=O)C(Cc1c[nH]c2ccccc12)NC(=O)c1cccs1 (stereo not drawn) | 0.4 | -15.2% | -4.7% | 31.5% | /
COc1ccc(C=C2C=C(C(C)(C)C)C(=O)C(C(C)(C)C)=C2)cc1OC | -1.4 | 4.47µM* | 2.1% | 7.08µM* | 3.5
Cc1ccc(C(O)c2ncc(-c3ccccc3F)[nH]2)c(C)c1 (stereo not drawn) | 3.2 | / | / | / | -13.9
